# Source: PubChem BioAssay (NCATS)
# Records with an inconclusive call do not appear. Entries that show only a call come without a potency. Calls of active or inactive are those of the source. Calls come from the whole dose curve; as a rule, active = well fitted curve in the direction sought with a large enough effect; inconclusive = small, poorly fitted or top-dose-only effect, or another doubt; inactive = no such curve, though single readings can be large; an effect the other way counts as inactive or inconclusive.
# How the values were obtained:
# [1] = biological target: Protein phosphatase 1D (Homo sapiens) (UniProt O15297); assay: RapidFire Mass Spectrometry qHTS Assay for Modulators of WT P53-Induced Phosphatase 1 (WIP1) (AID 1347424); details: WIP1 dephosphorylation of phosphopeptide, RapidFire MS; series mostly up to 63 µM;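 note: amount of dephosphorylated VEPPL-S-QETFS peptide product formed by WIP1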
# Procedure, shortened: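 10 nM WIP1 preincubated with compounds 1 hr at room temperature in pH 7.5 Tris buffer with 30 mM MgCl2, 1 mM TCEP; 2 uM VEPPL-pS-QETFS phosphopeptide for 5 min, formic acid quench; dephosphorylated product quantified by RapidFire MS against labelled standard.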
# [2] = biological target: Protein phosphatase 1D (Homo sapiens) (UniProt O15297); assay: Rhodamine-PBP qHTS Assay for Modulators of WT P53-Induced Phosphatase 1 (WIP1) (AID 1347425); details: recombinant WIP1, Rhodamine-PBP phosphate fluorescence, real-time; series mostly up to 57.5 µM
# Procedure, shortened: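 5 nM WIP1 + 10 uM Rh-PBP, 50 mM Tris pH 7.5, 30 mM MgCl2, 1 mM TCEP, 0.1 mM EGTA, BSA; cpds pinned, 1 hr RT; + 10 uM phosphopeptide; fluorescence 1-min reads x 11 min; delta = f1 - f0.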
# [3] = qHTS for inhibitors of adenylyl cyclases using a fission yeast platform: a pilot screen against the NCATS LOPAC library (AID 1347410); details: S. pombe CHP2027, fbp1-GFP fluorescence, 18 h, yeast expressing mammalian AC9 and human GNAS; series mostly up to 57.5 µM
# Procedure, shortened: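 GFP from fbp1-GFP reporter, read by Acumen laser cytometry, indicates AC inhibition in fission yeast expressing AC9, GNAS and PDE4D2. Cells grown 18 h in the dark at 30C with compounds, final up to 57 uM.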
# [4] = Validation qHTS assay for inhibitors of Activation Induced Cytidine Deaminase (AID): UDG Counterscreen signal (AID 1347427); details: biochemical UDG counterscreen, fluorescence signal; series mostly up to 115 µM
# Procedure, shortened: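 Counterscreen read of UDG activity (2 U/mL, 4/3x) in the FRET deamination format with AID (1 uM, 4/3x), DJC20/DJC23 substrates (250 nM, 4x), 4 h at room temperature. NaOH stop, fluorescence at 560 ex/665 em.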
# [5] = qHTS to identify inhibitors of the type 1 interferon - major histocompatibility complex class I in skeletal muscle: primary screen against the NCATS Mechanism Interrogation Plate v5.0 (MIPE) Libary (AID 1347411); details: iHSKM cells + IFN-b, HiBiT-tagged MHC-I luminescence, 24 h; series mostly up to 45.8 µM; note: nearly all actives have a fitted effect of over 65% in size
# Procedure, shortened: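 Immortalized human C25cl48 myoblasts with HiBit knocked into endogenous HLA-B*08:01 were stimulated with 4.0 ng/ml IFN-beta and exposed to compounds (11-point 1:3 titration, top 46 uM final) for 24 hrs at 37 C; HiBiT lytic luminescence measured.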
# Sequence of Protein phosphatase 1D (Homo sapiens) (O15297 whole entry, looked up): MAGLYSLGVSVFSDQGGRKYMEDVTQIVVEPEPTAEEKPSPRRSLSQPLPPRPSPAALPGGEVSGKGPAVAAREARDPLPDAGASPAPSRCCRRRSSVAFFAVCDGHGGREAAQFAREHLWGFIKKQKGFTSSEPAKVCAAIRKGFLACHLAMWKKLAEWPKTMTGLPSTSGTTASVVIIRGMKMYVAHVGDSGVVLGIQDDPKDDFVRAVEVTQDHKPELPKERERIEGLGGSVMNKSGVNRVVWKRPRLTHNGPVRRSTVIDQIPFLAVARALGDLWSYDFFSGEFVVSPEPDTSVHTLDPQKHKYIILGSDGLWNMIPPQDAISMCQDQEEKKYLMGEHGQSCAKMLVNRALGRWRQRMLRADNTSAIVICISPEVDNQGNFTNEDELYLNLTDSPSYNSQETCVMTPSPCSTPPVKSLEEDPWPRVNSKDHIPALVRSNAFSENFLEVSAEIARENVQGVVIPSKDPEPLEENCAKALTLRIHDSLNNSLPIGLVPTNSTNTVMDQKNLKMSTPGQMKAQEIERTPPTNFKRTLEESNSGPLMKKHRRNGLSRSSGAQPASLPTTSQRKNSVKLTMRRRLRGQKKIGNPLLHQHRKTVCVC
structure (smiles),measurement,setting,value
CN(C)c1ccc(N=NS(=O)(=O)O)cc1,Potency,[1],inactive
same,outcome,[2],inactive
COC(=O)Nc1nc2ccc(C(=O)C3CC3)cc2[nH]1,Potency,[1],inactive
O=C(/C=C/c1ccc(O)cc1)c1ccc(O)cc1O,outcome,[3],inactive
same,Potency,[4],inactive
COc1cc(OC)c(/C=C2/C(=O)Nc3ccccc32)c(OC)c1,outcome,[3],inactive
same,Potency,[4],inactive
COc1ccc(/C=C/C(=O)Nc2ccccc2C(=O)O)cc1OC,outcome,[3],inactive
same,Potency,[5],inactive
same,Potency,[4],inactive
N#C/C(=C\c1ccc(O)c(O)c1)C(=O)NCc1ccccc1,Potency,[5],inactive
same,Potency,[4],inactive
CC12C(=O)OC(=O)C1(C)C1CCC2O1 (configuration not stated),outcome,[3],inactive
same,Potency,[4],inactive
CN1CCc2cccc3c2C1Cc1ccc(O)c(O)c1-3 (configuration not stated),outcome,[3],inactive
same,Potency,[4],inactive
NS(=O)(=O)C#Cc1ccccc1,outcome,[3],inactive
same,Potency,[4],inactive
C=CC(=O)c1ccc(CCCCCC)cc1,Potency,[4],inactive
O=[N+]([O-])c1ccc2c(c1)S(=O)(=O)C=C2,outcome,[3],inactive
same,Potency,[4],inactive
CN(C)c1nc(N)c(C(=O)N=C(N)N)nc1Cl,outcome,[3],inactive
same,Potency,[4],inactive
CCCCCCCCCCCCCCCCCCNC(=O)OCC(COP(=O)([O-])OCC[n+]1ccsc1)OC (configuration not stated),Potency,[4],inactive
CCCSc1ccc2nc(NC(=O)OC)[nH]c2c1,Potency,[1],inactive
CCCCCCCCCCCCCCCCCC(=O)OC(CC(=O)O)C[N+](C)(C)C (configuration not stated),outcome,[3],inactive
same,Potency,[4],inactive
NC[C@@H]1O[C@H](C23CC4CC(CC(C4)C2)C3)Cc2c1ccc(O)c2O,outcome,[3],inactive
same,Potency,[4],inactive
CCCCC1C(=O)N(c2ccccc2)N(c2ccc(O)cc2)C1=O (configuration not stated),Potency,[1],inactive
Cc1cc2c(cc1Cl)N(C(=O)Nc1ccc(Oc3cccnc3C)nc1)CC2,outcome,[3],inactive
same,Potency,[4],inactive
O=c1[nH]c2ccccc2n1CCCN1CCN(C(c2ccccc2)c2ccccc2)CC1,Potency,[1],inactive
same,outcome,[2],inactive
COC(=O)C1=C(C)NC(C)=C(C(=O)OCC(C)=O)C1c1ccccc1[N+](=O)[O-] (configuration not stated),Potency,[1],inactive
CC[C@@H](C)[C@H]1O[C@]2(CC[C@H]1C)C[C@@H]1C[C@@H](CC=C(C)[C@@H](O[C@H]3C[C@H](OC)[C@@H](O[C@H]4C[C@H](OC)[C@@H](O)[C@H](C)O4)[C@H](C)O3)[C@@H](C)C=CC=C3CO[C@@H]4[C@H](O)C(C)=C[C@@H](C(=O)O1)[C@]34O)O2,outcome,[3],inactive
same,Potency,[4],inactive
Cc1c(Nc2ncccc2C(=O)O)cccc1C(F)(F)F,Potency,[1],inactive
same,outcome,[2],inactive
CC[C@H]1OC(=O)[C@H](C)[C@@H](O[C@H]2C[C@@](C)(OC)[C@@H](O)[C@H](C)O2)[C@H](C)[C@@H](O[C@@H]2O[C@H](C)C[C@H](N(C)C)[C@H]2O)[C@](C)(O)C[C@@H](C)C(=O)[C@H](C)[C@@H](O)[C@]1(C)O,Potency,[5],inactive
O=c1cc(-c2ccccc2)oc2ccccc12,Potency,[1],inactive
same,outcome,[2],inactive
S=c1[nH]c2ccccc2s1,Potency,[1],inactive
CN(C)c1ccc(C(=C2C=CC(=[N+](C)C)C=C2)c2ccccc2)cc1,Potency,[1],inactive
Cc1[nH]cnc1CN1CCc2c(c3ccccc3n2C)C1=O,Potency,[1],inactive
same,outcome,[2],inactive
COc1cc(CNC(=O)CCCC/C=C/C(C)C)ccc1O,Potency,[5],inactive
C=CCc1cccc(/C=N/NC(=O)CN2CCN(Cc3ccccc3)CC2)c1O,Potency,[5],inactive
CN(C)c1ccc(/C=C2\C(=O)Nc3ccccc32)cc1,outcome,[3],inactive
same,Potency,[4],inactive
CC1(C)[C@@H](O)CC[C@]2(C)[C@H]3C(=O)C=C4[C@@H]5C[C@@](C)(C(=O)O)CC[C@]5(C)CC[C@@]4(C)[C@]3(C)CC[C@@H]12,Potency,[5],inactive
CCNC(=O)[C@H]1O[C@@H](n2cnc3c(N)nc(NCCc4ccc(CCC(=O)O)cc4)nc32)[C@H](O)[C@@H]1O,Potency,[5],inactive
same,Potency,[4],inactive
c1cnc2c(c1)ccc1cccnc12,outcome,[3],inactive
same,Potency,[4],inactive
O=C(c1cc(O)c(O)c([N+](=O)[O-])c1)c1ccccc1F,outcome,[3],inactive
same,Potency,[4],inactive
